# Bioassay records from PubChem.
# Shown are actives, neighbours in structure and some others; about 21% of the full set was active somewhere.
# Pf growth 96h: inhibits malaria parasite growth, 96 h; Potency, µM (titrated, usually from 28.7 µM), inactives show at the top dose activity change, negative = inhibition, hits mostly inhibitors; P. falciparum luciferase reporter growth, 96 h; hit rate 6.9% among 320,000; also: potency is read from the fitted curve at half-maximal effect; % is scaled to controls: 0 for no effect and ±100 for the full control effect
#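 Plates of compound plus infected erythrocytes (2% hematocrit, 0.05% parasitemia final) incubate 96 hours, 37 C, 5% CO2. Detection reagent added; reduced luminescence from the parasites' luciferase reporter flags inhibition.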
# CHX counter: counter-screen hit for Shiga toxin inhibitors, cycloheximide. max response, %. hit rate 12% among 300,000. AID 2314. cell reporter, cycloheximide protein synthesis inhibition counterscreen; in the data active = max response mostly above about 13%, no sharp cut-off; inactive = mostly below about 14%; also: read at 38.3 µM for the half of the compounds with a filed dose; 0% is about no effect
# Shiga toxin inh: Shiga toxin inhibition; inhibition, % at 38.7 µM; Vero cells, Shiga toxin protein synthesis inhibition reporter; hit rate 9.2% among 290,000; in the data active = inhibition mostly above about 28%, no sharp cut-off; inactive = mostly below about 43%; also: 0% is about no effect
# NS1 inh: blocks influenza NS1 protein function. Potency, µM (top dose mostly 46.1 µM), for inactives: top-dose activity, positive = more growth. hit rate 0.4% among 270,000. AID 2326; calls by dose curve; also: potency is read from the fitted curve at half-maximal effect; actives are rising curves; nearly all actives have a fitted effect of over 50% in size
#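 Growth recovery, yeast-based: influenza A NS1 expressed in S. cerevisiae causes slow growth, and suppressors are detected by OD600. The parent strain without NS1 is used as positive control.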
# Pf growth 48h: P. falciparum growth inhibition at 48 hours (one generation). P. falciparum luciferase growth in erythrocytes, 48 h. Potency, µM (titrated, usually from 28.7 µM), for inactives: at the highest dose activity change, negative = inhibition, actives largely listed as inhibitors. hit rate 5.9% among 310,000. AID 504832; also: potency is read from the fitted curve at half-maximal effect; % is scaled to controls: 0 for no effect and ±100 for the full control effect
#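 Read-out is firefly luciferase luminescence from an integrated reporter in P. falciparum, so falling signal marks reduced parasite growth. Infected erythrocytes were at 2% hematocrit and 0.1% parasitemia (final) in Albumax-supplemented RPMI 1640.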
# * = called active by the depositor; i = inactive; ? = inconclusive; . = no result shown; + = active, no number; [ ] = dose if it differs, or a comment. Unless noted, calls follow the shape of the dose curve; as a rule, active = well fitted inhibition curve with a large enough effect; inconclusive = small, poorly fitted or top-dose-only effect, or another doubt; inactive = no such curve, though single readings can be large or run the other way.
SMILES,Pf growth 96h,CHX counter,Shiga toxin inh,NS1 inh,Pf growth 48h
COc1cc(NC(=O)CCS(=O)(=O)c2ccc3c(c2)oc(=O)n3C)cc(OC)c1OC,2.3µM*,1,-7,10%,-29%
Cc1ccc(NC(=O)N2CCCC2C(=O)Nc2nnc(C(C)C)s2)cc1 (configuration not stated),149%,-4,3,10%,15%
COc1cc(OC)cc(-c2c(C#Cc3ccsc3)c3cc(-c4ccc5cc[nH]c5c4)ccc3n2C)c1,1.9µM*,.,.,.,?
Fc1c(F)c(F)c(CSc2nc3ccccc3[nH]2)c(F)c1F,32%,25*,71*,-3%,?
NC(N)=NN=C1CCCCCCCCCCC1,3.7µM*,-5,-14,5%,10µM*
CCN1CCCC1CN(Cc1cc2ccc(C)cc2[nH]c1=O)C(=S)Nc1cccc(OC)c1 (configuration not stated),15%,-2,-13,-1%,10µM*
COCCCNc1c2c(nc3nnnn13)CCCC2,?,-1,5,.,18%
CCOc1ccccc1Nc1nnc(SCC(=O)N2CCCC2)s1,?,0,1,-7%,0%
O=C(OCc1ccc(Br)cc1)c1cccnc1Cl,28%,27*,73,-8%,34%
Cc1cnc(NC(=O)Nc2ccc(OCc3ccccc3)cc2)c(Br)c1,2%,16*,26,1%,23%
COc1ccc2[nH]c(=O)c(CN(CC3CCCO3)C(=S)Nc3ccccc3)cc2c1 (configuration not stated),256%,-2,-8,2%,18%
O=C(N/N=C/c1ccc[nH]1)c1ccc2c(c1)OCO2,122%,37*,109*,.,177%
O=C(NC1CCCc2ccccc21)c1ccccc1Br (configuration not stated),?,-3,-13,5%,9%
Nc1nc(N)nc(-c2cc(Cl)ccc2Cl)n1,8.5µM*,4,-8,.,-5%
c1ccc(COc2ccc(OCCCN3CCCC3)cc2)cc1,10%,38*,+,13%,72%
O=c1c2c([nH]n1-c1ccccc1)CCSC2,3%,1,3,8%,1%
Cc1ccc2[nH]c3c(c2c1)CCCC3=O,85%,17*,22,-18%,38%
O=C(Nc1ccc2c(c1)OCO2)c1n[nH]c(=O)c2ccccc12,71%,18*,57*,0%,49%
Cc1ccc(SCC(=O)NCc2ccc(F)cc2)cc1,2%,-4,-13,-6%,2%
CC1CCCCN1C(=S)NCCc1ccccc1 (configuration not stated),43%,38*,91*,-11%,.
Cn1c(=O)cc(C(=O)N/N=C/c2ccc(Cl)cc2)[nH]c1=O,43%,-1,7,3%,24%
COc1ccc(C2SCC(=O)Nc3c2c(C)nn3-c2ccccc2)cc1 (configuration not stated),-7%,-3,-5,-5%,.
CCOC(=O)c1c(C)oc2c1c1c(c3ccccc32)OCN(Cc2ccccn2)C1,218%,35*,89*,-22%,104%
CN(Cc1ccccc1)C(=O)CCCn1c(=O)c2cccn2c2cccnc21,-17%,-1,-5,12%,?
COc1ccc(C(=S)N(C)C)cc1OC,8.3µM*,-2,-19,-5%,15%
SMILES,Pf growth 96h,CHX counter,Shiga toxin inh,NS1 inh,Pf growth 48h
O=C(c1cc(COc2ccc(F)cc2Cl)on1)N1CCCCCCC1,?,32*,40*,-17%,6%
Cc1c2cnn(CC(=O)Nc3c(F)c(F)cc(F)c3F)c(=O)c2c(C)n1Cc1ccccc1F,9.3µM*,-1,-2,.,-14%
Cn1cc(C(=O)NS(=O)(=O)Nc2ccc(Br)cn2)c2ccccc21,35%,26*,22*,-2%,0%
COCCCN=Cc1c(C)[nH]n(-c2ccc(Br)c(C)c2)c1=O,353%,49*,38*,-4%,253%
CC(=O)Nc1ccccc1C(=O)C(=O)Nc1cccc(C(=O)N2CC(C)CC(C)C2)c1 (configuration not stated),?,9,-12,.,2%
O=C(N/N=C/c1ccc(OC(=O)c2cccs2)cc1)c1cccc(F)c1,31%,47*,31,1%,58%
CCN(CC(=O)NCc1ccc(Cl)cc1)CC(=O)Nc1ccc(C(N)=O)cc1,?,4,-7,.,1%
Cc1cc(/C=C(\C#N)C(=O)NC2CCCCCC2)c(C)[nH]1,197%,35*,46,-1%,36%
Cc1ccccc1OCc1nc(-c2cccnc2)no1,?,-5,-2,5%,3%
Cc1c(Cl)c([N+](=O)[O-])nn1CC(=O)NC1CCCCC1,?,-4,-10,-3%,-2%
COc1cccc(-c2nn(-c3ccccc3)cc2C(=O)NCC(=O)O)c1,-5%,-2,-5,2%,7%
Cn1nnnc1Sc1ncnc2scc(-c3ccc[nH]3)c12,?,.,.,.,10µM*
C/C(CC(=O)Nc1ccc([N+](=O)[O-])cc1)=N/NC(=O)C1CC12CCC2 (configuration not stated),246%,0,-19,.,13%
N#Cc1ccc(NC(=O)Cn2cnc(S(=O)(=O)N3CCOCC3)c2)cc1,4%,5,-1,-8%,36%
CN(Cc1ccccc1)C(=O)CCC1CCN(C(=O)CCC(F)(F)F)CC1,1%,32*,.,-14%,12%
Cc1ccc(-c2noc(CCC(=O)NCCN3CCc4ccccc4C3)n2)cc1,?,17,24,-5%,?
COc1cc(/C=C(\C#N)c2nc3ccccc3[nH]2)cc(Br)c1OCc1ccc(F)cc1,2.1µM*,11,-6,17%,3.7µM*
COc1ccccc1NS(=O)(=O)NC(=O)c1cn(C)c2ccccc12,-6%,12,10,-3%,2%
Cc1ccsc1/C=C1/SC(=O)N(CC(=O)N2CCOCC2)C1=O,0%,25*,70,-14%,119%
CC(C)CCn1c(=O)c(C(=O)NCc2ccc3c(c2)OCO3)c(O)c2ccccc21,?,-4,-10,?,5.9µM*
CC1CC(C)CN(C2CCN(Cc3cccnc3)CC2)C1 (configuration not stated),-29%,-3,-15,2%,.
Cc1cc(-c2ccccc2)oc(=O)c1NC(=O)c1ccccc1,4%,10,20,-1%,27%
CC(=O)C1=C(O)C(=O)N(c2cccnc2)C1c1ccc(Cl)cc1 (configuration not stated),26%,3,-13,-3%,92%
Cc1c(NC(=O)c2c(N)n(-c3ccccc3)c3nc4ccccc4nc23)c(=O)n(-c2ccccc2)n1C,-2%,-6,-4,3%,-10%
CCCCCC(=O)N/N=C/c1ccc([N+](=O)[O-])o1,.,9,28,.,.
C[C@]12O[C@H](C[C@]1(O)CO)n1c3ccccc3c3c4c(c5c6ccccc6n2c5c31)CNC4=O,0.15µM*,.,.,.,0.17µM*
